# Screening results as filed in PubChem BioAssay.
# Only some compounds are listed: those with a hit (about 2.5% of all), similar ones and a draw of the others.
# L3MBTL1 inh = qHTS Assay for the Inhibitors of L3MBTL1; 0.66% of 230,000 active; AlphaScreen L3MBTL1–H3K9me1 peptide binding; Potency, µM (titrated, usually from 57.1 µM), inactives show top-dose activity, negative = inhibition, hits mostly inhibitors; further: on the % scale 0 is the no-effect control and ±100 the full control effect; nearly all actives have a fitted effect of over 60% in size
#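 AlphaScreen assay: L3MBTL1 (50 nM final) was preincubated 30 min at room temperature with biotinylated H3(1-15)K9me1 peptide (75 nM final), then 30 min with library compounds; streptavidin donor and nickel chelate acceptor beads (10 ug/mL final) added, 30 min dark.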
# POLI inh = qHTS for Inhibitors of Polymerase Iota. DNA polymerase iota (Homo sapiens), Q9UNA4. Potency, µM (titrated, usually from 115 µM), for the others: at the highest dose activity, negative = inhibition, usual class: inhibitors. 1% of 390,000 active. Pol iota fluorescent replication assay, 10 min
#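 Fluorescent replication assay read twice, at 0 min and 10 min after adding 50 nM (final) substrate. Enzyme (10 nM) and compounds were first incubated 15 min at room temperature; enzyme-free buffer wells were negative controls.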
# Pol beta inh = qHTS Assay for Inhibitors of DNA Polymerase Beta. 1.3% of 340,000 active. Pol beta primer extension/strand displacement, fluorescence kinetic. Potency, µM (highest dose often 114 µM), for the others: top-dose activity change, negative = inhibition, hits mostly inhibitors. P06746; further: on the % scale 0 is the no-effect control and ±100 the full control effect
#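 Pol beta (10 nM) and compounds were preincubated 15 min at room temperature, then 50 nM substrate (final) started primer extension/strand displacement. Reads were taken at 0 and 10 min; concentration-response data were fitted to a four-parameter Hill equation.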
# APEX1 inh = qHTS Assay for Inhibitors of the Human Apurinic/apyrimidinic Endonuclease 1 (APE1); AID 2517, 2012; 0.35% of 350,000 active; recombinant APE1, TAMRA/BHQ-2 abasic DNA cleavage fluorescence; DNA repair nuclease/redox regulator APEX1 (Homo sapiens), P27695; Potency, µM (series often up to 65.8 µM), for the others: top-dose activity change, negative = inhibition, actives largely listed as inhibitors;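 further: plate controls were vehicle for no effect and reference inhibitor for full effect; nearly all actives have a fitted effect of over 55% in size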
#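 Measures dequenching upon AP-site incision of a 5'-TAMRA/3'-BHQ-2 THF-containing duplex, 50 nM; human APE1 0.75 nM after 15 min room-temperature exposure to compound; kinetic three-point read at one-minute spacing.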
# Pol kappa inh = qHTS for Inhibitors of Polymerase Kappa. Potency, µM (titrated, usually from 107 µM), for inactives: top-dose activity, negative = inhibition, most hits filed as inhibitors. DNA polymerase kappa (Homo sapiens), Q9UBT6. 0.53% of 400,000 active. purified Pol kappa, fluorescent DNA synthesis assay, 10 min; further: on the % scale 0 is the no-effect control and ±100 the full control effect
#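 Fluorescent qHTS in 1536-well format: enzyme (10 nM) and compound sat 15 min at room temperature before 50 nM substrate (final) was added. Signal taken at 0 and 10 min; no-enzyme buffer wells were negative controls.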
# POLH inh = qHTS for Inhibitors of Polymerase Eta | DNA polymerase eta (Homo sapiens), Q9Y253 | recombinant Pol eta, fluorescent DNA replication assay | Potency, µM (highest dose often 114 µM), for the others: at the top dose activity change, negative = inhibition, most hits filed as inhibitors | 1.2% of 390,000 active; further: on the % scale 0 is the no-effect control and ±100 the full control effect
#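 Fluorescent replication assay: 50 nM final substrate added after a 15 min room-temperature compound preincubation with 10 nM enzyme. Signal taken at 0 min and again at 10 min.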
# An asterisk follows results filed as active; ? = inconclusive; / = no result shown; [ ] = remark or other dose. The call rests on the fitted dose curve; in most records, active means well fitted curve in the direction sought with a large enough effect; inconclusive means small, poorly fitted or top-dose-only effect, or another doubt; inactive means no such curve, though single readings can be large; an effect the other way counts as inactive or inconclusive. Potency means the concentration at half of the fitted maximal effect.
SMILES,L3MBTL1 inh,POLI inh,Pol beta inh,APEX1 inh,Pol kappa inh,POLH inh
CCOC(=O)Cc1csc(NC(=O)c2csc(C)c2)n1,0%,15%,-9%,-12%,-4%,-5%
CCC(=O)N1CCc2cc(Br)cc(S(=O)(=O)NCCc3ccc(OC)c(OC)c3)c21,/,8%,5%,/,1%,-17%
COc1cc(OC)cc(OC(=O)c2ccc3c(=O)n4c(nc3c2)CCC4)c1,-8%,40µM*,/,-11%,-25%,40µM*
O=C(Cc1ccc([N+](=O)[O-])cc1)N/N=C/c1ccccc1F,-5%,1%,19%,14%,3%,-22%
Cc1cc(Cl)nc2nc(Cl)ccc12,/,-4%,/,/,-9%,/
COc1ccc([C@H]2CC(=O)C=C(c3cc(OC)ccc3OC)C2)cc1,-7%,-14%,/,6%,-12%,-7%
O=C(COC(=O)c1ccccc1OCCOc1ccccc1)Nc1ccc(Br)cc1,/,-11%,/,/,-34%,/
O=C(O)CN1C(=O)/C(=C\c2cccc(OCc3ccccc3)c2)SC1=S,6%[2.29 µM],-28%,-1%,41%,-17%,-17%
O=C(N/N=C/C(Cl)=C/c1ccc([N+](=O)[O-])cc1)C(=O)Nc1ccccc1C(=O)O,?,18µM*,20µM*,?,?,45µM*
COc1ccc(C(=O)c2sc(Nc3cc(Cl)ccc3C)nc2N)cc1OC,/,?,28µM*,/,-17%,-16%
CCCCCCCCCCCCCCCCCCN(CCCCCCCCCCCCCCCCCC)c1ccccc1,/,-23%,/,/,-22%,/
CCOC(=O)c1cc2c(=O)n3ccccc3nc2n(Cc2ccco2)c1=NC(=O)c1cccc(C)c1,/,?,-13%,/,-27%,-3%
O=C(O)CCc1ccc(-c2ccc(Cl)cc2)o1,/,?,-2%,-3%,?,0%
N#CCCn1c(=O)c(CCc2ccccc2)nc2cnc(N3CCOCC3)nc21,/,/,/,2%,-2%[60.1 µM],/
Cc1nc2nc(C)n(-c3ccccc3)c2s1,3%,?,-1%,16%,-6%,14µM*
Cc1ccccc1OCC(=O)Nc1ccc2c(c1)OCO2,-5%,23%,20%,-3%,-5%,-21%
Oc1cc(CNCc2ccccc2)c(O)cc1CNCc1ccccc1,/,?,/,/,79µM*,?
O=C1CN(/N=C\c2ccc([N+](=O)[O-])o2)C(=O)N1,/,/,/,2%[21 µM],-17%[12 µM],/
COc1ccc(-c2nc3ccc(C)cn3c2NCc2ccccc2)cc1SC1CCCCC1,-12%,22µM*,/,-2%,10%,45µM*
Cc1cccc(-n2nc3c(c2NC(=O)c2ccc(Br)o2)CSC3)c1,/,-2%,56µM*,-2%,-20%,-16%
Cc1ccc(Nc2nc(NCc3ccco3)nc3nccnc23)c(C)c1,/,-6%,/,/,-3%,/
CC1CCN(c2ccc(NC(=O)c3ccc([N+](=O)[O-])o3)cc2)CC1,-9%,-9%,/,12%,1%,-9%
COc1ccc(C2=Nn3c(nnc3-c3ccccc3F)SC2)cc1OC1CCCC1,-8%,-10%,/,22%,50µM*,-15%
CNc1ccccc(C(=O)/C=C/c2ccccc2OC)c1=O,-5%,?,50µM*,-4%,-17%,14µM*
